From PubChem
IL-1B inflam inh: inflammasome signaling inhibition, IL-1 beta readout. 360,000 compounds, 4.7% hits. THP-1 LPS/ATP IL-1B secretion, AlphaLISA, 16 h; hits give low values. activity change, % at 57.5 µM; in the data active means activity change below about -50%; inconclusive means mostly about -30% to -49%; further: on the % scale 0 is the no-effect control and ±100 the full control effect
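THP-1 cells pretreated 1 hr with compounds (up to 57.5 uM final), then stimulated with LPS (250 ng/mL final) plus ATP (1.25 mM final); secreted IL-1B measured by AlphaLISA after 16 hr, decreased signal indicating inhibition.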
HT1080NT lethal: kills 2HG-producing HT-1080-NT fibrosarcoma cells | HT-1080-NT fibrosarcoma viability, CellTiter-Glo ATP luminescence, 48 h | Potency, µM (doses to about 46.1 µM), without a hit: top-dose activity, negative = less viability, most hits filed as cytotoxic | 360,000 compounds, 1.6% hits | AID 686970;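 further: NT is the 2HG producing partner of a matched IDH1 knockdown line; potency means the concentration at half of the fitted maximal effect; 0% = DMSO-treated cells and -100% = media-only wells without cells; nearly all actives have a fitted effect of over 55% in size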
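Compounds were tested in concentration-response format on HT-1080-NT cells for 48 hours at 37 degrees C. Cell viability came from CellTiter-Glo luminescence; curves were classified by r2, response magnitude and activity.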
TGFb SMAD3 inh: TGF-b pathway inhibition. HepG2 CAGA-GFP TGF-b/SMAD3 reporter, GFP fluorescence, 18 h; TGF-beta stimulated, 500 pg/mL final. Potency, µM (series often up to 46.1 µM), for inactives: at the highest dose activity, negative = inhibition, most hits filed as inhibitors. 410,000 compounds, 1.2% hits. AID 588855; further: potency means the concentration at half of the fitted maximal effect; on the % scale 0 is the no-effect control and ±100 the full control effect; nearly all actives have a fitted effect of over 65% in size
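Inhibition was scored as loss of TGF-beta-induced (500 pg/mL final, 18 hours, 37 degrees C) GFP in HEPG2 cells carrying a CAGA-GFP reporter, in DMEM with 1% FBS. Well GFP was summed per cell; Activity was normalised to unstimulated and stimulated DMSO wells, then concentration-response fitting.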
Giardia kill: Giardia lamblia killing; activity change, % at 7.66 µM, hits read low; Giardia lamblia trophozoite viability; 340,000 compounds, 0.15% hits; in the data active means activity change below about -80%; inconclusive means between about -30% and that limit;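 further: parasites exposed to compound for two days anaerobically before the ATP read; on the % scale 0 is the no-effect control and ±100 the full control effect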
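Each well holds 100 Giardia trophozoites and compound. After two days (48 hrs) at 37 deg C in anaerobic conditions, ATP is quantified by luminescence.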
HepG2 viability: kills HepG2 cells in TGF-b inhibitor counter-screen. HepG2 CAGA-GFP viability, ATP luminescence, 18 h. Potency, µM (highest dose often 46.1 µM), without a hit: at the highest dose activity change, negative = cytotoxicity, usual class: cytotoxic. 410,000 compounds, 0.76% hits. AID 588856; further: potency means the concentration at half of the fitted maximal effect
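CellTiter-Glo luminescence gave cytotoxicity after 18 hours at 37 degrees C. The cells were HepG2 CAGA-GFP in 1% FBS DMEM, stimulated with 500 pg/mL TGF-beta after compound addition. %Activity was normalised to no-cell wells (complete cell-killing) and DMSO (no toxicity), and curves were fitted and classified.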
HT1080 IDH1KD tx: kills HT-1080 cells with IDH1 knockdown; AID 686971; 360,000 compounds, 2% hits; Potency, µM (series often up to 46.1 µM), for the others: at the top dose activity, negative = toxicity, hits mostly cytotoxic; HT-1080 IDH1 knockdown viability, ATP luminescence, 48 h;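 further: potency means the concentration at half of the fitted maximal effect; 0% = DMSO wells and -100% = cell-free medium wells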
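Assay cells: HT-1080 with IDH1 knockdown, 750 per well, RPMI/5% FBS. Exposure: 48 h at 37 °C following 2 h pre-incubation. Read: CellTiter-Glo luminescence; fitted concentration-response, curve class assigned.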
The depositor's hits bear a star; ? = inconclusive; nt = no result given; [ ] = another dose, or the depositor's remark. Hits are enriched below; roughly 6.5% of the tested compounds scored in any of these assays. Unless noted, the call rests on the fitted dose curve; in most records, active means well fitted curve in the direction sought with a large enough effect; inconclusive means small, poorly fitted or top-dose-only effect, or another doubt; inactive means no such curve, though single readings can be large; an effect the other way counts as inactive or inconclusive.

SMILES	IL-1B inflam inh	HT1080NT lethal	TGFb SMAD3 inh	Giardia kill	HepG2 viability	HT1080 IDH1KD tx
COc1ccccc1NC(=O)c1cccc(NC(=O)c2ccco2)c1	-22	7%	11%	0	5%	-4%
Cn1c(COc2ccc([N+](=O)[O-])cc2)nnc1SCC(N)=O	-1	7%	6%	-21	2%	5%
O=C(Nc1ccc(Oc2cccc(C(F)(F)F)c2)nc1)c1ccccc1	-4	?	0%	-8	-10%	-12%
CCC1CN(C(=O)N2CCC(C(=O)N3CCN(c4cc(C)ccc4C)CC3)CC2)c2ccccc2O1 (configuration not stated)	nt	nt	10µM*	nt	-73%	nt
Cn1nc(C(C)(C)C)cc1C(=O)NN1CCOCC1	26	7%	0%	-3	-1%	10%
O=C(O)c1ccccc1/C=N/NC(=O)C1CCCC1	12	14%	-2%	-3	-2%	22%
CCc1ccc(CN2CCCC(CNS(=O)(=O)c3ccc(OC)cc3)C2)cc1 (configuration not stated)	-94*	-32%	4%	-9	27%	-30%
CSc1cccc(NC(C)C(=O)NCc2ccccc2)c1 (configuration not stated)	-2	-8%	-2%	-12	7%	-5%
CCCCn1c(NC(=O)c2ccccc2)c(C#N)c2nc3ccccc3nc21	-23	8.9µM*	?	7	-36%	?
CC(Nc1c([N+](=O)[O-])c(=O)oc2ccccc12)C(Cl)c1ccccc1 (configuration not stated)	-67*	?	-2%	1	-13%	?
CC(O)(CS(=O)(=O)Cc1cccc(C(F)(F)F)c1)C(=O)Nc1cccc(C(F)(F)F)c1 (configuration not stated)	-8	?	?	-7	-40%	16µM*
CC(=O)N=C1SC2CS(=O)(=O)CC2N1Cc1ccc(C)cc1 (configuration not stated)	-6	12%	11%	-20	12%	5%
Cc1cc(C=O)c(C)n1-c1ccc(N2CCOCC2)c([N+](=O)[O-])c1	-4	-9%	-1%	-9	-1%	-13%
CN1CCN(CC(=O)Nc2nc3ccccc3s2)CC1	-7	-3%	8%	12	-2%	-1%
COc1cc(-c2noc(C)c2C(=O)NCC[C@@H]2CCCN2C)cc(OC)c1OC	-5	-1%	-19%	?	0%	-3%
CCSc1nnc(NC(NC(C)=O)(C(F)(F)F)C(F)(F)F)s1	-6	14%	0%	-4	1%	20%
O=C(NCc1ccc(F)cc1)c1cnc(Cl)c(Cl)c1	-79*	7%	-6%	6	5%	10%
CCc1nnc(NC(=O)CN2CCN(Cc3ccc(F)cc3)CC2)s1	0	0%	14%	-3	-2%	0%
OCCn1c(-c2ccc(F)cc2)csc1=Nc1ccccc1	-53*	-3%	-17%	-15	-3%	-9%
COc1nc(N)nc(NC23CC4CC(CC(C4)C2)C3)n1	0	-21%	-17%	11	-30%	-17%
COc1ccc(-c2cc(=Nc3c(C)n(C)n(-c4ccccc4)c3=O)c3ccccc3o2)cc1	-29	-6%	-11%	-11	-27%	-21%
COCCCNC(=O)/C(C#N)=C/c1cccc(NC(=O)c2ccccc2Cl)c1	-103*	?	?	-1	-51%	15µM*
CCOC(=O)c1sc(NC(=O)CSc2n[nH]c(-c3ccccc3)n2)c(C#N)c1C	-16	?	?	5	-24%	?
Cc1ccc(-c2cc(C(=O)NCCCN3CCCC3)c3ccccc3n2)cc1C	-73*	?	-24%	-13	-27%	?
COc1cccc(CN2CCC2(C)C(=O)Nc2ccc(C)c(O)c2)c1F (configuration not stated)	-52*	?	8%	nt	-37%	?
SMILES	IL-1B inflam inh	HT1080NT lethal	TGFb SMAD3 inh	Giardia kill	HepG2 viability	HT1080 IDH1KD tx
Cc1cc(=O)[nH]c(SCCOc2ccc(OC(C)C)cc2)n1	97	-15%	1%	-2	-23%	-7%
COC(=O)/C=C/C(=O)N1CCN(c2ccccc2C)CC1	-108*	11%	2%	1	-3%	9%
COc1cccc(-c2nn3c(-c4ccccn4)nnc3s2)c1	nt	11%	-4%	-10	-8%	7%
Cc1cccc(Cc2c(C)nc3c(-c4ccccc4)c(C)[nH]n3c2=O)c1	nt	nt	2.5µM*	nt	-31%	nt
CCOC(=O)c1nc2cc3n(c(CC(C)C)c-2c1C)CC(C)=C3C	-2	13%	-13%	1	-20%	7%
C=CCOc1cccc(C(=O)/C=C2/C(=O)Nc3ccccc32)c1	?	18µM*	11µM*	?	10µM*	?
Cc1nc2ncccn2c1-c1csc(Nc2ccc(O)cc2)n1	-28	-6%	-10%	28	-14%	?
COc1ccc(OCc2nc3ccccc3n2Cc2ccc(C(C)(C)C)cc2)cc1	nt	nt	16µM*	nt	-26%	nt
COc1ccc(NCc2nc3ccccc3n2CCOc2ccccc2)cc1	-114*	-6%	-18%	6	-6%	0%
Nc1ccc(O)c2c1C(=O)c1ccccc1C2=O	-57*	?	-18%	-6	-37%	-28%
C[C@H](NC(=O)c1nc[nH]c1C(=O)N[C@@H](CCCCNC(=O)OC(C)(C)C)C(=O)OC(C)(C)C)c1ccccc1	-52*	?	?	-26	-4%	?
CC(=O)N[C@@H](CC(=O)O)C(=O)O	-107*	-14%	-10%	-27	4%	-21%
CCOc1cc(C2C3=C(CCCC3=O)NC3=C2C(=O)CCC3)cc(Cl)c1O	10	13%	-8%	0	2%	13%
CCn1cc(CNC(=O)C2C3CCC(C3)C2C(=O)O)cn1 (configuration not stated)	5	0%	-6%	19	-8%	1%
Cn1ncc(Br)c1C(=O)N1CCCC1	4	8%	-7%	-7	-1%	15%
CN(C)c1nc(NCc2ccccc2)nc(SCC(N)=O)n1	24	0%	-5%	-14	-2%	-11%
COc1ccc(C2CC(=O)Nc3cc4c(cc32)OCO4)c(OC)c1 (configuration not stated)	nt	nt	nt	nt	-14%	nt
CCCCc1ccc(S(=O)(=O)NNC(=S)NCc2ccco2)cc1	7	2%	-2%	0	1%	3%
